Bioassay records from PubChem BioAssay.
DAX1 inh-1 – DAX1 (NR0B1) inhibitors, primary screen, cell-based, HEK293, Gal4-DAX1, luciferase luminescence; inhibition, % at 6.75 µM; actives 0.99% (n = 340,000); HEK293 Gal4-DAX1 luciferase reporter; Nuclear receptor subfamily 0 group B member 1 (Homo sapiens), P51843;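 active means inhibition above the mean over all tested compounds plus 3 SD, cut at about 4.2% in these data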;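 further: 0% = DAX1-transfected cells with DMSO and 100% = empty-vector control cells with DMSO; inhibition shows as a rise in luminescence from relieved DAX1 repression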
hcDAF-12 act – H. contortus DAF-12 nuclear receptor activators, primary screen, cell-based, luminescence, HEK293, lit1-tk-luc reporter; actives 1.4% (n = 370,000); activation, % at 6.8 µM; AID 652067, 2013; HEK293 hcDAF-12 lit1-tk-luc reporter; 0% DMSO, 100% Δ7-dafachronic acid;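 active means activation above the mean of all tested compounds plus 3 SD, cut at about 5.5% in these data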;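 further: 100% = response to 3 µM Δ7-dafachronic acid high control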
Rev-erbA mod – modulators of Rev-erb alpha DNA binding, primary screen, biochemical, FITC-DNA, fluorescence polarization, uHTS | Nuclear receptor subfamily 1 group D member 1 (Homo sapiens), P20393 | Rev-erbα–FITC-DNA binding, 90 min | activity, % at 10 µM | actives 0.79% (n = 370,000);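 active means activity above about 14%, limit read from the data; passing the limit was not always enough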;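 further: 0% = DMSO wells with 35 nM protein and 100% = DMSO wells with 750 nM protein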
Target sequence (P20393 whole entry, looked up): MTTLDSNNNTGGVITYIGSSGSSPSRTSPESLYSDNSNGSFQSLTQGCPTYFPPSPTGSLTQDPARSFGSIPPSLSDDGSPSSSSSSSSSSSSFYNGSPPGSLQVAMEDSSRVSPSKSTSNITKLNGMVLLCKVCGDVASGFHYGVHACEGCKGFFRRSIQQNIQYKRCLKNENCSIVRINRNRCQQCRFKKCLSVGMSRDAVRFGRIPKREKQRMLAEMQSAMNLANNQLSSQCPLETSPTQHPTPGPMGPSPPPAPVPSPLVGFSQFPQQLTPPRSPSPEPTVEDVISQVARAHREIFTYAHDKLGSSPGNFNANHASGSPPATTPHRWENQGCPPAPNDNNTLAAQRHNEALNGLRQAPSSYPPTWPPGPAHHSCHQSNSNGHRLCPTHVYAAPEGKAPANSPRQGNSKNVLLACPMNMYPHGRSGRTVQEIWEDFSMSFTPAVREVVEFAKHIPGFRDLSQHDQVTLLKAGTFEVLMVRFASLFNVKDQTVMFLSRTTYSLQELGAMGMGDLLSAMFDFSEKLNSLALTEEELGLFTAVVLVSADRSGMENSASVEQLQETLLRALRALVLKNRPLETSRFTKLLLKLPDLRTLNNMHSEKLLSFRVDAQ
DAX1 inh-2 – DAX1 (NR0B1) inhibitors on StAR promoter, primary screen, cell-based, luminescence, SF-1 (NR5A1), full-length DAX-1. HEK293T StAR-luciferase reporter, SF-1/DAX-1 repression relief. inhibition, % at 6.8 µM. actives 1.1% (n = 370,000). AID 652010, 2013;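 active means inhibition above the mean over all tested compounds plus 3 SD, cut at about 3.6% in these data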;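 further: 0% = DAX-1 cells with DMSO and 100% = cells lacking DAX-1 with DMSO; higher inhibition means more luminescence from relief of DAX-1 repression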
ssDAF12 agonist – S. stercoralis DAF-12 nuclear receptor activators, primary screen, cell-based, luminescence, HEK293, GRIP1 co-expression, lit1-tk-luc; HEK293 ssDAF-12/GRIP1 lit1-tk-luc reporter; % of 3 µM dafachronic acid response; activation, % at 6.8 µM; actives 1% (n = 370,000); AID 652126, 2013;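 active means activation above the mean over all tested compounds plus 3 SD, cut at about 0.9% in these data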;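 further: 0% = DMSO-only wells and 100% = 3 µM delta7-dafachronic acid wells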
hgDAF-12 ag – H. glycines DAF-12 receptor agonists, primary screen, cell-based, luminescence, HEK293, GAL4 fusion, UAS-luciferase. Nuclear hormone receptor DAF-12 (Heterodera glycines), GAL4 fusion. HEK293 GAL4-hgDAF12 UAS-luciferase reporter, agonist luminescence; normalized to butyrate control. actives 1.8% (n = 370,000). activation, % at 6.8 µM. AID 687014, 2013;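 active means activation above a cutoff set at the mean of all screened compounds plus 3 SD, cut at about 10% in these data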;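 further: 0% = DMSO wells and 100% = sodium butyrate wells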
LXRb hcDAF ctr – LXR agonists, Gal4 luciferase reporter, confirmation, counter-screen for hcDAF-12 agonist project, cell-based, luminescence, HEK293, H. contortus campaign | activation, % at 6.8 µM | 3,400 tested, under 10 active | shares compounds with hcDAF-12 act | AID 743027, 2013 | HEK293 Gal4-LXR tk-luc reporter, 24 h; normalized: DMSO 0%, positive control 100%;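 active means mean percent activation of the reporter above a cutoff set as the average over tested compounds plus their standard deviation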
hcDAF12 conf – H. contortus DAF-12 receptor agonists, confirmation, cell-based, luminescence, HEK293, lit1-tk-luc, triplicate; shares compounds with hcDAF-12 act; HEK293 hcDAF-12 lit1-tk-luc reporter; % of Δ7-dafachronic acid response; activation, % at 6.8 µM; actives 61% (n = 3,400); AID 743032, 2013;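 active means mean activation across triplicate tests above the threshold derived from the earlier primary screen, cut at about 5.5% in these data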;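 further: 0% = DMSO only wells and 100% = 3 µM Δ7-dafachronic acid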
The depositor's hits bear a star; x = no result given. An excerpt weighted towards active compounds, which were near 4.8% of everything screened.

SMILES	DAX1 inh-1	hcDAF-12 act	Rev-erbA mod	DAX1 inh-2	ssDAF12 agonist	hgDAF-12 ag	LXRb hcDAF ctr	hcDAF12 conf
COc1cccc(NC(=O)Nc2c(-c3ccc(C(F)(F)F)cc3)nc3ncccn23)c1	x	-1	3	1	-1	6	x	x
Cc1ccc(CN(C(=O)c2cc3ccccc3oc2=O)C2CCS(=O)(=O)C2)cc1 (stereo not given)	1	2	2	1	0	7	x	x
CCC(C#Cc1ccccc1)NCc1ccc(OC)cc1OC (stereo not given)	x	-1	3	x	-1	3	x	x
Nc1cc2c(cc1N)-c1ccccc1C2	3	6.7*	-4	3.8*	0	8	0	4
Clc1ccc2oc(-c3ccccn3)nc2c1	2	7.6*	1	2	1.8*	10	1	9.0*
COc1cccc(-c2nnc(Nc3nc4c(F)cccc4s3)o2)c1	0	8.3*	-4	3	0	9	0	6.8*
C#CCN(Cc1cccc(F)c1)C(=O)c1nnc2c3cc(F)ccc3n(S(=O)(=O)c3ccc(OC)cc3)c2n1	x	1	9	1	0	0	x	x
COc1cccc2c1CCc1c-2nc2ccccc2c1C(=O)O	0	8.4*	-6	1	0	12*	1	7.8*
O=C(NCCSCc1ccco1)Nc1ccccc1	0	9.8*	1	1	-1	2	0	2
CCOC(=O)N1CCN(c2nc(-c3ccco3)cc(C(F)(F)F)n2)CC1	0	-1	10	-1	-1	-1	x	x
CN(CCOC(=O)c1cc2ccccc2o1)C1CN(Cc2cn(Cc3cccc(F)c3)nn2)S(=O)(=O)C1 (stereo not given)	x	-1	-4	-1	-1	-1	x	x
C=CC[C@@]1(c2ccccc2)Oc2ccccc2-c2nc3ccccc3nc21	x	-2	7	-1	-2	-2	x	x
O=C(OCc1nc2ccccc2s1)c1cccc(S(=O)(=O)N2CCOCC2)c1	2	7.7*	5	2	1	8	1	9.2*
COc1ccc(NC(=O)[C@@]2(CC(=O)O)CC(/C=C/c3ccccc3)=NO2)cc1	1	7.9*	5	0	0	1	0	1
COc1ccc(C(=O)NC2c3ccccc3-c3ccccc32)cc1	-1	-1	-3	0	-1	0	x	x
CCOc1ccc(N(CC(=O)Nc2c(C)n(C)n(-c3ccccc3)c2=O)S(=O)(=O)c2cccc3cccnc23)cc1	x	1	1	0	-1	0	x	x
Fc1cccc(Cc2c(-c3cccc(Cl)c3)nc3c4ccccc4ccn23)c1	x	5	1	1	0	2	x	x
CCCN1CCN(CCCNC(=O)Cn2cc3c(n2)CCCC3)CC1	1	1	4	1	-1	3	x	x
C=CCNc1nc(-c2ccc(OC)cc2OC)cs1	3	8.1*	3	3	0	11*	1	8.0*
